In the library only some 6.7% were active in any assay of this set; here they are far more common.
C diff growth: inhibitors of Clostridium difficile growth | growth activity, negative = inhibition, % at 16 µg/mL (by protocol) | Clostridium difficile clinical isolate growth, OD600, 24 h; stronger effect = lower value | 86,000 compounds, 0.25% hits | AID 1259249;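 active = mean growth activity at or below -80% and every replicate also at or below -80%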;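 also: 0% = DMSO wells and -100% = levofloxacin 16 µg/mL wells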
Pf Dd2 growth: blocks growth of Plasmodium falciparum Dd2 parasites | activity change, % at 10 µM | AID 1159554 | 94,000 compounds, 2.3% hits | P. falciparum Dd2 growth, SYBR Green, 72 h; stronger effect = lower value; in the data active = activity change below about -80%
T cruzi growth: T. cruzi proliferation inhibition; inhibition, % at 8.34 µM; 77,000 compounds, 5.9% hits; T. cruzi beta-gal in NIH3T3, GalScreen luminescence, 90 h; AID 624255;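 active = mean inhibition above about 93%, with at least 55% of replicates each passing it, limit read from the data, passing the limit was not always enough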
* hit, by the source's call; ? = inconclusive; nt = not tested or not shown; ! = not confirmed by another sample.

SMILES	C diff growth	Pf Dd2 growth	T cruzi growth
CCNC(=O)C[C@@H]1CC[C@@H]2[C@H](COC[C@@H](O)CN2C(=O)Nc2ccc(C(F)(F)F)cc2)O1	-94*!	16	-16
Cc1ccccc1-c1ccc(C2[C@@H]3CN(Cc4ccc5c(c4)OCO5)C[C@H]2N3)cc1 (some centres undefined)	-94*	-7	nt
COC(=O)C[C@H]1CC[C@@H]2[C@H](COc3ccc(NC(=O)c4cc(F)cc(F)c4)cc3C(=O)N2C)O1	-2	-17	-14
C[C@@H]1CN([C@H](C)CO)S(=O)(=O)c2ccc(C#Cc3ccc(F)cc3)cc2O[C@@H]1CN(C)C(=O)CN(C)C	5	-68	-18
N#C[C@H]1[C@@H](c2ccc(C#Cc3ccc(F)cc3)cc2)[C@H](CO)N1C(=O)C1CCCC1	-7	-72	93
C[C@@H]1CN([C@@H](C)CO)C(=O)c2c(c3ccccc3n2C)-c2ccccc2CO[C@@H]1CN(C)C(=O)Nc1cccc(Cl)c1Cl	54	-92*	nt
C[C@H]1CN([C@@H](C)CO)S(=O)(=O)c2ccc(-c3cncnc3)cc2O[C@@H]1CN(C)Cc1ccncc1	2	-1	42
O=c1n(-c2ccccc2)c(=O)n2n1CC(COc1ccccc1)=C1[C@@H](CCc3ccccc3)OB(O)C[C@@H]12	-1	nt	nt
O=C(Nc1ccccc1F)N1CCCCN2[C@H](CO)[C@@H](c3ccc(C#Cc4ccccc4)cc3)[C@@H]2C1	-2	-34	94
COc1cccc(C#Cc2cnc3c(c2)C(=O)N([C@H](C)CO)C[C@@H](C)[C@@H](CN(C)C(=O)C2CCCCC2)O3)c1	-6	-62	90
COc1ccc(NC(=O)Nc2ccc3c(c2)C(=O)N([C@@H](C)CO)C[C@@H](C)[C@@H](CN(C)C(=O)Cc2ccccc2)OCCCC[C@H](C)O3)cc1	5	-38	21
O=C(C[C@@H]1CC[C@@H]2[C@H](COC[C@H](O)CN2C(=O)Nc2ccc(Cl)cc2)O1)N1CCCCC1	2	-2	26
COc1ccc(S(=O)(=O)N(C)C[C@@H]2OCc3ccccc3-c3c(n(C)c4ccccc34)C(=O)N([C@H](C)CO)C[C@@H]2C)cc1	nt	-83*	72
CCCN(C)C[C@H]1Oc2ncc(-c3ccccc3F)cc2C(=O)N([C@H](C)CO)C[C@@H]1C	5	-66	78
C[C@@H]1CCCCO[C@@H](CN(C)S(=O)(=O)c2ccccc2)[C@@H](C)CN([C@@H](C)CO)C(=O)c2cc(NC(=O)Nc3ccc(F)cc3)ccc2O1	8	-81*	87
O=C(N[C@H]1CC[C@H](CCn2cc(C3(O)CCCC3)nn2)O[C@@H]1CO)C1CCCCC1	-1	13	-52
C[C@@H]1CCCCO[C@@H](CN(C)C(=O)Nc2cccc3ccccc23)[C@H](C)CN([C@@H](C)CO)C(=O)c2cc(NS(=O)(=O)c3cn(C)cn3)ccc2O1	1	2	12
CO[C@H]1CC[C@H]2CCN(C)C(=O)[C@@H](C)N(C)C(=O)c3cccc(C#N)c3OC[C@@H]1O2	-8	nt	-2
O=C(Nc1ccc2c(c1)[C@H]1C[C@@H](CC(=O)N3CCc4ccccc4C3)O[C@@H](CO)[C@H]1O2)Nc1ccccc1F	6	-57	nt
COc1ccccc1S(=O)(=O)N[C@H]1CC[C@@H](CC(=O)N2CCN(C)CC2)O[C@@H]1CO	nt	10	-20
COc1ccccc1NC(=O)N1CCCCN2[C@@H](CO)[C@@H](c3ccc(C#CC4CC4)cc3)[C@@H]2C1	48	-90*	nt
CCC(=O)Nc1ccc2c(c1)C(=O)N(C)[C@@H]1CC[C@H](CC(=O)NC3Cc4ccccc4C3)O[C@@H]1CO2	-1	5	50
COC(=O)[C@@H]1[C@@H](CO)[C@@H]2Cn3c(ccc(/C=C/c4ccccc4)c3=O)[C@@H]2N1C(=O)CC1CC1	-1	3	42
C[C@H]1CCCCO[C@H](CN(C)S(=O)(=O)c2ccccc2)[C@@H](C)CN([C@@H](C)CO)C(=O)c2cc(NC(=O)C3CCCCC3)ccc2O1	-7	-84*	36
C[C@H]1CCCCO[C@H](CN(C)C(=O)CCCN(C)C)[C@@H](C)CN([C@@H](C)CO)C(=O)c2cc(NC(=O)CCC(F)(F)F)ccc2O1	3	3	23
SMILES	C diff growth	Pf Dd2 growth	T cruzi growth
COc1ccccc1C#Cc1ccc2c(c1)[C@H]1[C@H](CCN1C(=O)c1ccncc1)[C@@H](CO)N2	57	-22	nt
OC[C@@H]1[C@@H](c2ccccc2)C2(CN(CC3CC3)C2)N1Cc1ccc(F)cc1	18	-88*	nt
COc1ccc(NC(=O)N[C@@H]2CC[C@H](CC(=O)NC3CCCCC3)O[C@@H]2CO)cc1	2	8	nt
COc1cccc(CN2C[C@@H]3N[C@H](C2)C3c2ccc(-c3ccc(C#N)cc3)cc2)c1 (some centres undefined)	68	?	nt
COc1ccc2c3c([nH]c2c1)[C@H](CO)N(Cc1cccc(Cl)c1)CC31CCN(C(C)=O)CC1	-1	-89*	nt
C[C@H](CO)N1C[C@H](C)[C@@H](CN(C)C(=O)C2CCCCC2)Oc2ncc(C#CC(C)(C)O)cc2C1=O	-2	18	-111
C[C@@H]1CN([C@H](C)CO)C(=O)c2cc(C#CCc3ccccc3)cnc2O[C@H]1CN(C)Cc1cccc(F)c1	nt	-60	72
O=C(C[C@H]1CC[C@@H]2[C@H](COC[C@@H](O)CN2Cc2nccs2)O1)NCc1ccc(F)cc1	-1	25	8
COc1ccc(-c2ccccc2[C@H]2[C@@H](C#N)N(C(=O)NC3CCCC3)[C@H]2CO)cc1	4	-94*	nt
CN(C)C(=O)C[C@H]1CC[C@@H]2[C@H](COc3ccc(NC(=O)c4ccc(F)c(F)c4)cc3C(=O)N2C)O1	2	4	8
COc1ccccc1CN1CC[C@@H]2[C@H](CO)Nc3ccc(C#Cc4ccccc4)cc3[C@@H]21	-99*	-51	-16
CO[C@@H]1CN(C)C(=O)c2ccc(NC(=O)c3ccc(F)cc3)cc2OC[C@@H](C)N(C(=O)c2ccc(F)cc2)C[C@@H]1C	nt	-88*	60
C[C@@H]1CN([C@H](C)CO)C(=O)c2cc(NC(=O)Nc3ccc(C(F)(F)F)cc3)ccc2O[C@@H](C)CCCCO[C@H]1CN(C)Cc1ccccc1	42	-87*	92
C[C@@H]1CN([C@H](C)CO)S(=O)(=O)c2ccc(/C=C/c3ccccc3)cc2O[C@@H]1CN(C)Cc1cncnc1	-14	-1	90
COc1ccc2c3c([nH]c2c1)[C@@H](CO)N(Cc1ccccc1Cl)CC31CCN(C(=O)C2CC2)CC1	7	-87*	nt
CCC(=O)N1CC[C@H]2[C@H](CO)Nc3ccc(C#Cc4ccc(OC)cc4)cc3[C@H]21	7	-71	nt
Cc1ccccc1S(=O)(=O)N1CCCCN2[C@H](CO)[C@H](c3ccc(-c4ccccc4)cc3)[C@H]2C1	34	-82*	66
COc1ccc2c3c(n(C)c2c1)[C@H](CO)N(Cc1ccccc1OC)CC31CCN(C)CC1	2	-42	nt
Cn1cnc(S(=O)(=O)N2CCCCN3[C@H](C2)[C@H](c2ccc(C4=CCCC4)cc2)[C@@H]3CO)c1	-4	-16	56

Screening data from PubChem BioAssay.
